HPGD block: blocks human HPGD enzyme activity. P15428. purified HPGD, NADH fluorescence kinetic, PGE2 substrate. Potency, µM, most hits filed as inhibitors. actives 4.3% (n = 150,000); active = well fitted inhibition curve with a large enough effect, not every such curve was filed as active; inconclusive = small, poorly fitted or top-dose-only effect, or another doubt; inactive = no such curve, though single readings can be large or run the other way
Target sequence (P15428 whole entry, looked up): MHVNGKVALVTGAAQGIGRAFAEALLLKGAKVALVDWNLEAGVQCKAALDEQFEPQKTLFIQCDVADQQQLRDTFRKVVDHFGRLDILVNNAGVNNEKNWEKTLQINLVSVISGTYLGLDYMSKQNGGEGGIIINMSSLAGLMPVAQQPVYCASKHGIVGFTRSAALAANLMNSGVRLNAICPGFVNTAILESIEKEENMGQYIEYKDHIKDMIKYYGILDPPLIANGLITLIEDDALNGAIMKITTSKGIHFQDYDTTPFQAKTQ
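20 nM HPGD preincubated 15 min at room temperature with compound in 50 mM Tris-HCl pH 8, 0.01% Tween 20. Started with 1 mM NAD+ and 30 uM prostaglandin E2; NADH fluorescence (360/450 nm) read 5 times over 30-s intervals, last minus first.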
Tau fibril ThT: inhibitors of human tau fibril formation, thioflavin T binding; P10636; Potency, µM (top dose mostly 57.4 µM), hits mostly inhibitors; actives 2.1% (n = 270,000); recombinant tau K18 P301L, heparin-induced fibrillization, ThT fluorescence; note: nearly all actives have a fitted effect of over 55% in size
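ThT emission at 510 nm, taken 1 hr after adding 30 uM dye, quantifies aggregates formed when 20 uM heparin acts on human tau K18 P301L for 6 hr at 37 C.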
JMJD2E inh: JMJD2E (human) inhibition; B2RXH2; JMJD2E catalytic domain, FDH-coupled NADH fluorescence (FDH is formaldehyde dehydrogenase); Potency, µM (titrated, usually from 57.1 µM), actives largely listed as inhibitors; actives 1.6% (n = 230,000); active = well fitted inhibition curve with a large enough effect, not every such curve was filed as active; inconclusive = small, poorly fitted or top-dose-only effect, or another doubt; inactive = no such curve, though single readings can be large or run the other way; note: nearly all actives have a fitted effect of over 50% in size
Tau fluor counter: counter-screen for tau fibril formation inhibitors | tau K18 P301L Alexa594 fluorescence, heparin fibrillization | Potency, µM (series often up to 57.7 µM) | actives 0.93% (n = 280,000); note: nearly all actives have a fitted effect of over 55% in size
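Human tau K18 P301L (15 uM unlabeled, 0.24 uM Alexa 594-labeled) in 100 mM sodium acetate pH 7 with 20 uM heparin, 6 hr at 37 C. ThT 30 uM added, 1 hr ambient; Alexa 594 FP and total fluorescence read at 555/632 nm.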
Tau FP inhib: blocks human tau fibril formation measured by polarization. P10636. K18 P301L tau heparin fibrillization, Alexa594 FP, 6 h. Potency, µM (doses to about 57.7 µM), actives largely listed as inhibitors. actives 0.39% (n = 280,000). AID 1468; note: nearly all actives have a fitted effect of over 55% in size
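K18 P301L tau (15 uM unlabeled/0.24 uM Alexa 594-labeled, final) + compound + heparin 20 uM final; 100 mM NaOAc pH 7; 6 hr 37 C; ThT 30 uM final added, 1 hr RT; FP ex 555/em 632 nm.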
ALDH1A1 inh: inhibitors of human aldehyde dehydrogenase 1A1; P00352; Purified ALDH1A1, NADH fluorescence, propionaldehyde substrate; Potency, µM (top dose mostly 75.3 µM), hits mostly inhibitors; actives 7.3% (n = 220,000); active = well fitted inhibition curve with a large enough effect, not every such curve was filed as active; inconclusive = small, poorly fitted or top-dose-only effect, or another doubt; inactive = no such curve, though single readings can be large or run the other way
Target sequence (P00352 whole entry, looked up): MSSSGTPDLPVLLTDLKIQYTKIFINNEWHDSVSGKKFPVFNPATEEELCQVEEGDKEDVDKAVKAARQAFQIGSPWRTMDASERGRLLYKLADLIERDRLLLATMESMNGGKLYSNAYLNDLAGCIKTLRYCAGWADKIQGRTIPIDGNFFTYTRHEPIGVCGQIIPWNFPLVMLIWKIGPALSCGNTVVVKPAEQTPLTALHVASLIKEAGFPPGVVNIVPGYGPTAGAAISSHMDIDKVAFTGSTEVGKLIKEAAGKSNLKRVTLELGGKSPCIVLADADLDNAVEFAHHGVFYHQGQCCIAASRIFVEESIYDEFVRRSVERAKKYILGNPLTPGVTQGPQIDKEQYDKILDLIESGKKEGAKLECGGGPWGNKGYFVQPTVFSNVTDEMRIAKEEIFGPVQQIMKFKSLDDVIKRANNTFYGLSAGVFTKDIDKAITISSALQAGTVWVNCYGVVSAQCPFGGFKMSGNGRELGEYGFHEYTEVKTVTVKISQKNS
Large screens that a line does not name were inactive; [ ] = another dose, or the depositor's remark. Most compounds without a hit are left out; they make up all but 9.9% or so of the library. Unless noted, calls come from the whole dose curve; as a rule, active = well fitted curve in the direction sought with a large enough effect; inconclusive = small, poorly fitted or top-dose-only effect, or another doubt; inactive = no such curve, though single readings can be large; an effect the other way counts as inactive or inconclusive.

COc1cccc(NS(=O)(=O)c2ccc3[nH]cc(C(=O)NC(C)c4ccccc4)c(=O)c3c2)c1 (centres undefined)	Tau fluor counter inconclusive, Tau FP inhib 7.94µM (no result: HPGD block, JMJD2E inh, ALDH1A1 inh)
Clc1cccc(-c2ccc(C=Nc3ccc(N4CCOCC4)cc3)o2)c1Cl	Tau fibril ThT 13µM, JMJD2E inh inconclusive, Tau fluor counter inconclusive, ALDH1A1 inh 10µM (no result: HPGD block)
COc1ccc(/C=N/NC2=NCCCCC2)c(OC)c1	JMJD2E inh inconclusive, ALDH1A1 inh inconclusive (no result: HPGD block)
COc1ccc2cc3cc(C(=O)Nc4cc(C)c(Cl)cc4OC)oc3nc2c1	none (no result: HPGD block, JMJD2E inh, ALDH1A1 inh)
CCOCCOC(=O)C1=C(C)Nc2ccc(C)cc2S1	Tau fibril ThT inconclusive, ALDH1A1 inh inconclusive
CCOc1ccccc1C(=O)Nc1ccccc1-c1ccccc1	ALDH1A1 inh inconclusive
CCCCSCCCNC(=O)c1c[nH]c2ccc(S(=O)(=O)Nc3cccc(OC)c3)cc2c1=O	Tau fluor counter inconclusive, Tau FP inhib 2µM (no result: HPGD block, JMJD2E inh, ALDH1A1 inh)
COc1ccc(NC(=O)c2cc3c(-c4ccc(OC)c(OC)c4)nn(C)c3s2)cc1OC	Tau fibril ThT inconclusive, JMJD2E inh inconclusive, Tau fluor counter 3.5µM[quencher]
c1ccc(Cc2nn3c(-c4ccncc4)nnc3s2)cc1	HPGD block 28µM, ALDH1A1 inh 22µM
COc1ccc(N2C(=O)CC(N3CCCCC3)C2=O)cc1 (centres undefined)	Tau fibril ThT inconclusive, ALDH1A1 inh 18µM (no result: HPGD block)
COc1cc(/C=C2/NC(=O)N(Cc3ccccc3F)C2=O)cc(OC)c1OC	ALDH1A1 inh 2.51µM (no result: HPGD block)
CC1/C=C/C=C/C=C/C=C/C=C/C=C/C=C/C(OC2OC(C)C(O)C(N)C2O)CC2O[C@@](O)(CC(O)CC(O)C(O)CCC(O)CC(O)CC(=O)OC(C)[C@H](C)C1O)CC(O)C2C(=O)O (some centres undefined)	HPGD block inconclusive, Tau fibril ThT 4µM, JMJD2E inh inconclusive, Tau fluor counter inconclusive, Tau FP inhib 4µM, ALDH1A1 inh inconclusive
C=CCc1c(C)nc(SCc2nc3ccccc3c(=O)[nH]2)[nH]c1=O	HPGD block 2.82µM, ALDH1A1 inh 14.1µM
CC1CCN(c2c(NCc3ccc(C(=O)NCc4cccnc4)cc3)c(=O)c2=O)CC1	HPGD block inconclusive
CC(C)c1ccc(/C=C/C(=O)NC2CCCCC2)cc1	none
Cc1cc(=O)cc2oc3cc(N)c(-c4c(C)cc(O)cc4O)c(C)c3nc1-2	Tau fibril ThT 14µM, JMJD2E inh 8.9µM, Tau fluor counter inconclusive, Tau FP inhib 22µM
O=S(=O)(Nc1ccc(O)c(Sc2nc3ccccc3s2)c1)c1cc(Cl)ccc1Cl	Tau fibril ThT inconclusive, Tau fluor counter 10µM[quencher], Tau FP inhib inconclusive (no result: HPGD block, JMJD2E inh, ALDH1A1 inh)
O=C1NC(c2ccc(-c3ccccc3[N+](=O)[O-])o2)C(C(=O)c2ccc(F)cc2)C(O)(C(F)(F)F)N1 (centres undefined)	Tau fibril ThT inconclusive, ALDH1A1 inh inconclusive
COc1cc(/C=C(\C#N)C(=O)NCc2cccs2)ccc1O	Tau fibril ThT inconclusive, ALDH1A1 inh inconclusive
Cc1ccccc1NC(=O)C(C)O/N=C/c1cccc([N+](=O)[O-])c1 (centres undefined)	HPGD block inconclusive
O=C(CCCn1c(SCc2cc(=O)n3ccccc3n2)nc2ccccc2c1=O)NCC1CCCO1 (centres undefined)	JMJD2E inh inconclusive, ALDH1A1 inh inconclusive (no result: HPGD block)
COc1ccccc1NC=C1C(=O)OC2(CCCCC2)OC1=O	HPGD block inconclusive, ALDH1A1 inh 0.0562µM
Nc1nnc(N)c2ccccc12	JMJD2E inh inconclusive (no result: HPGD block)
C/C(=N/OCC(=O)Nc1ccc(C)cc1C)c1cccs1	HPGD block 7.9µM, Tau fibril ThT inconclusive
NS(=O)(=O)c1cc(C(=O)N=Nc2c(O)[nH]c3ccccc23)ccc1Cl	Tau fibril ThT 14µM (no result: HPGD block)
CCC(=O)NC(=S)Nc1ccc(NC(=S)NC(=O)c2ccccc2)cc1	ALDH1A1 inh 25µM (no result: HPGD block)
CCOC(=O)c1oc2ccccc2c1NC(=O)COc1cccc(OC)c1	HPGD block inconclusive, JMJD2E inh 5.01µM, ALDH1A1 inh inconclusive
CC(=O)c1ccccc1OC(=O)c1ccc([N+](=O)[O-])o1	Tau fibril ThT 7.9µM, Tau FP inhib inconclusive (no result: HPGD block, ALDH1A1 inh)
CC1CCCCN1S(=O)(=O)c1ccc(C(=O)Nc2ccccc2-c2nc3ccccc3[nH]2)cc1 (centres undefined)	HPGD block inconclusive, Tau fluor counter inconclusive, Tau FP inhib 14µM, ALDH1A1 inh inconclusive
Cc1ccc(NC(=O)CSc2nc3ccccc3n2CC(=O)N2CCC(C)CC2)cc1C	none (no result: HPGD block, JMJD2E inh, ALDH1A1 inh)
COc1cccc(C2/C(=C(\O)c3ccc4c(c3)OCO4)C(=O)C(=O)N2CCN(C)C)c1OC (centres undefined)	JMJD2E inh inconclusive, ALDH1A1 inh 22.4µM
Cc1ccc2oc3nc(C)c(C(=O)Nc4cccc(C(F)(F)F)c4)cc3c(=O)c2c1	Tau fibril ThT inconclusive
Cc1ccccc1C(=O)Nc1cc2c(cc1N1CCCCC1)n(C)c(=O)n2C	Tau fibril ThT inconclusive (no result: HPGD block, JMJD2E inh, ALDH1A1 inh)
NC(=O)c1cc[n+](CC2=C(C(=O)O)N3C(=O)[C@@H](NC(=O)[C@H](c4ccccc4)S(=O)(=O)[O-])[C@@H]3SC2)cc1	none (no result: Tau fibril ThT, Tau fluor counter, Tau FP inhib)
CCCCN(C)C(=O)c1sc2ncn(CC)c(=O)c2c1C	HPGD block 16µM
CC1(C)OC(=O)C(=CNc2ccc(F)cc2)C(=O)O1	ALDH1A1 inh inconclusive
O=C(N/N=C/c1cc([N+](=O)[O-])ccc1O)c1cc(-c2ccccc2)nc2ccccc12	Tau fibril ThT inconclusive, Tau fluor counter inconclusive, ALDH1A1 inh inconclusive
O=C(O)c1ccc2oc(SCC(=O)N3CCCCC3)nc2c1	HPGD block 8.9µM
O=C(c1ccc(CN2CCc3ccccc3C2)cc1)N1CCc2ccccc2C1	HPGD block 3.16µM
O=C(NCc1ccco1)C(c1ccco1)N(Cc1cccs1)C(=O)Cn1nnc2ccccc21 (centres undefined)	ALDH1A1 inh 14µM
CCOc1ccc(OCc2ccc(C(=O)NCC3CCCO3)o2)cc1 (centres undefined)	none
O=C(c1ccc2c(=O)n(CC3CCCO3)c(=S)[nH]c2c1)N1CCN(c2ccccc2)CC1 (centres undefined)	ALDH1A1 inh inconclusive
O=C(OCC(=O)N1CCc2ccccc2C1)c1ccc(N2CCOCC2)c([N+](=O)[O-])c1	Tau fibril ThT inconclusive, ALDH1A1 inh 20µM (no result: HPGD block)
COc1cc2c(cc1OC)C1=C(C#N)COCN1CC2	HPGD block inconclusive, Tau fibril ThT inconclusive, JMJD2E inh inconclusive, ALDH1A1 inh inconclusive
CCN(CC)C(=O)Oc1ccnc2cc(Cl)ccc12	none (no result: HPGD block)
O=C(CCN1C(=O)C2C3C=CC(C3)C2C1=O)NCCc1ccccc1Cl (centres undefined)	ALDH1A1 inh 8.9µM
COc1ccc(CN(C(=O)CSc2nnc(-c3ccccc3C)o2)c2ccc(F)cc2)cc1	HPGD block inconclusive, ALDH1A1 inh 2.5µM
c1ccc(-c2noc(CC3CCCCC3)n2)cc1	none (no result: HPGD block)
